According to ChEMBL document CHEMBL1201862, “PubChem BioAssay data set” (2004):
In all, about 58,000 sequences went through this assay and about 4,000 (6.9%) were called active. Rule as the data show it: active = GI50 up to about 1.1 µM and inactive = higher. The list is a sample of the results. Results with a measured potency or affinity are listed apart.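 Values below derive from 48-hour exposures of cells grown in 96-well plates, with endpoints linearly interpolated between the two concentrations bracketing the appropriate inhibition level. GI50 = concentration required for 50% inhibition of growth.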

tested on: KM12; assay: NCI tumour cell line growth inhibition, 48 h

Row | Substance | GI50
1 | [Bis(aminomethyl)pentamethylenesilane]dichloropaltinum(II), CHEMBL2146202 | 5.56 µM
2 | [Bis(aminomethyl)tetramethylenesilane]dichloropaltinum(II), CHEMBL2146205 | 78 µM
3 | mu-(1,7-nanodiamine-N,N')bis-(cis-aminedichloroplatimum (II)), CHEMBL2146215 | 97.1 µM
4 | [Bis(aminomethyl)pentamethylenesilane]tetrachloropaltinum(IV), CHEMBL2146204 | 4.12 µM
5 | [Bis(aminomethyl)ethylmethylsilane]tetrachloroplatinum(IV), CHEMBL2146192 | 3.89 µM
6 | [Bis(aminomethyl)diethylsilane]tetrachloroplatinum(IV), CHEMBL2146203 | 8.85 µM
7 | [Bis(aminomethyl)dimethylsilane]dichloroplatinum (II), CHEMBL2146201 | > 100 µM
8 | CISPLATIN, CHEMBL11359 | 10 µM
9 | [Bis(aminomethyl)dimethylsilane]tetrachloroplatinum(IV), CHEMBL2146190 | 18.1 µM
10 | [Bis(aminomethyl)tetramethylenesilane]tetrachloropaltinum(IV), CHEMBL2146189 | 14.8 µM
11 | cis-Bis[[(trimethylsilyl)methyl]amino]tetrachloroplatinum(IV), CHEMBL2146191 | 9.66 µM
